# HT1080NT lethal: qHTS for induction of synthetic lethality in tumor cells producing 2HG: qHTS for the HT-1080-NT fibrosarcoma cell line; HT-1080-NT fibrosarcoma viability, CellTiter-Glo ATP luminescence, 48 h; Potency, µM (highest dose often 46.1 µM), for the others: at the highest dose activity, negative = less viability, most hits filed as cytotoxic; hit rate 1.6% among 360,000; AID 686970, 2013;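 note: NT is the 2HG producing partner of a matched IDH1 knockdown line; potency is the fitted concentration of half-maximal effect; 0% = DMSO-treated cells and -100% = media-only wells without cells; nearly all actives have a fitted effect of over 55% in size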
#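 Luminescent CellTiter-Glo readout after 48 hours of compound exposure at 37 degrees C defined viability of HT-1080-NT cells. Activity was normalized to DMSO wells and cell-free media wells; concentration-response curves were fitted and assigned curve classes.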
# TDP1 cell noCPT: qHTS for Inhibitors of human tyrosyl-DNA phosphodiesterase 1 (TDP1): qHTS in cells in absence of CPT | hit rate 15% among 420,000 | Potency, µM (highest dose often 46.2 µM), inactives show at the top dose activity change, negative = growth inhibition, actives largely listed as inhibitors | DT40 Tdp1-/- hTDP1 cells, no CPT, ATP luminescence, 48 h; note: potency is the fitted concentration of half-maximal effect; nearly all actives have a fitted effect of over 55% in size
#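 DT40 Tdp1-/-;hTDP1 cells, no CPT (DMSO vehicle only), 400 cells/well; compounds pin-transferred; ≥48 hr, 37 °C; CellTiter-Glo 30 min RT dark, luminescence read.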
# HT1080 IDH1KD tx: qHTS for induction of synthetic lethality in tumor cells producing 2HG: qHTS for the HT-1080-IDH1KD cell line. HT-1080 IDH1 knockdown viability, ATP luminescence, 48 h. Potency, µM (series often up to 46.1 µM), for inactives: top-dose activity, negative = toxicity, actives largely listed as cytotoxic. hit rate 2% among 360,000;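 note: potency is the fitted concentration of half-maximal effect; 0% = DMSO wells and -100% = cell-free medium wells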
#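 HT-1080-IDH1KD cells (IDH1 knocked down), 750/well in RPMI with 5% FBS, treated with compound 48 h at 37 degrees C. Viability by CellTiter-Glo luminescence, normalised to DMSO and no-cell wells; concentration-response curves classed.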
# IL-1B inflam inh: qHTS for Inhibitors of Inflammasome Signaling: IL-1-beta AlphaLISA Primary Screen; THP-1 LPS/ATP IL-1B secretion, AlphaLISA, 16 h; stronger effect = lower value; activity change, % at 57.5 µM; hit rate 4.7% among 360,000; AID 743279, 2014; in the data active = activity change below about -50%; inconclusive = mostly about -30% to -49%
#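 THP-1 cells pretreated 1 hr with compounds (up to 57.5 uM final), then stimulated with LPS (250 ng/mL final) plus ATP (1.25 mM final); secreted IL-1B measured by AlphaLISA after 16 hr, decreased signal indicating inhibition.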
# TDP1 cell CPT: qHTS for Inhibitors of human tyrosyl-DNA phosphodiesterase 1 (TDP1): qHTS in cells in presence of CPT; Potency, µM (doses to about 46.2 µM), without a hit: top-dose activity change, negative = growth inhibition, usual class: inhibitors; hit rate 12% among 420,000; chicken DT40 Tdp1-/-;hTDP1 cells + 20 nM CPT, ATP luminescence, 48 h; note: potency is the fitted concentration of half-maximal effect; nearly all actives have a fitted effect of over 55% in size
#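 Chicken DT40 Tdp1-/- cells stably complemented with human TDP1 were seeded at 400 cells/well in medium containing 20 nM camptothecin, exposed to pin-transferred compounds, and grown at 37 °C for at least 48 hr. Viability was read as ATP luminescence.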
# Active calls of the source: *; u = inconclusive; x = no result given; [ ] = dose if it differs, or a comment. A selection: hits, their analogues and other compounds. The true share with any hit is near 19%. Unless noted, calls come from the whole dose curve; as a rule, active = well fitted curve in the direction sought with a large enough effect; inconclusive = small, poorly fitted or top-dose-only effect, or another doubt; inactive = no such curve, though single readings can be large; an effect the other way counts as inactive or inconclusive. Unless noted, % is set by controls: 0 for no effect and ±100 for the full control effect.
SMILES,HT1080NT lethal,TDP1 cell noCPT,HT1080 IDH1KD tx,IL-1B inflam inh,TDP1 cell CPT
Cc1c(CC(=O)NCCCO)c(=O)oc2cc3c(cc12)CCC(C)(C)O3,1%,-29%,0%,-9,-13%
O=S(=O)(Nc1ncccn1)c1ccc(NC(=S)NCCc2ccccc2)cc1,-5%,1%,-2%,55,11%
COc1ccc(C(=O)N/C(=C\c2cccs2)c2nc3ccccc3[nH]2)cc1OC,0%[9.24 µM],-27%,u,0,-11%
CC(=O)NC(C)(c1ccccc1)c1nc(-c2cnc3ccccc3c2)cs1 (stereo not drawn),-1%,15µM*,-1%,-6,u
Cc1ccc(C(=O)/C=C\NCc2ccccc2)cc1,7%,-5%,4%,u,-17%
CCCn1c(=N)n(CC(=O)O)c2ccccc21,-5%,-14%,0%,0,-4%
CCOC(=O)C1(C)CCCN1C(=O)c1cncc(Br)c1 (stereo not drawn),24%,-7%,25%,0,2%
CCOC(=O)COc1c(OC)cc(Cl)cc1C1Nc2ccccc2C(=O)N1c1cccc(C)c1 (stereo not drawn),1%,26µM*,-22%,-11,u
COc1cccc(CNC(=O)CSc2c3c(nc4ccc(Cl)cc24)CCCC3)c1OC,x,9.2µM*,x,x,7.3µM*
Cn1nc(C(F)(F)F)c(/C=N/OC(=O)c2ccccc2Cl)c1SCc1ccccc1Cl,u,u,-25%,-2,u
c1cncc(-c2nc(NCc3cccs3)c3ccccc3n2)c1,4%,u,-1%,-7,u
CCn1nccc1C(=O)Nc1nc2ccccc2n1CCN1CCCCC1,-5%,u,-18%,u,35µM*
Cc1nc2c(C(=O)NCCc3ccc(Cl)cc3)c[nH]n2c(=O)c1Cc1ccc(Cl)cc1,x,u,x,x,-5%
CCC(Oc1ccc(F)cc1)C(=O)Nc1c(C(=O)c2ccc(C)cc2)oc2ccccc12 (stereo not drawn),x,-23%,x,x,-10%
COc1ccc(-c2ccc3[nH]c4c(c3c2)CCN2C(=O)[C@@H]([C@H](C)O)[C@@H](N(C)C(=O)Nc3cc(Cl)cc(Cl)c3)C[C@@H]42)cc1,u,15µM*,15%,u,23µM*
O=C1N[C@@H](Cc2ccccc2)C(=O)N2[C@@H]1C[C@]1(Br)c3ccccc3N(S(=O)(=O)c3ccccc3)[C@H]21,9%,u,-13%,34,u
CCOc1ccccc1NC(=O)CN(c1ccc(OC)cc1)S(=O)(=O)c1c(C)noc1C,5.2µM*,3.3µM*,5.2µM*,41,2.9µM*
O=C(CNC(=S)N(CCCN1CCOCC1)Cc1cccs1)NC1CCCCCCC1,-17%,16µM*,-27%,-54*,u
O=S(=O)(NCCc1csc(-c2cccnc2)n1)c1ccc(Cl)s1,0%,23µM*,-6%,16,12µM*

# High-throughput results deposited in PubChem BioAssay by National Center for Advancing Translational Sciences (NCATS).
